The text below walks through data of the supplement of paper PMC10849652.

Common to all, as to assay: log2 fold change, soluble protein after heating vs DMSO (PISA); higher = thermal stabilisation; K562 lysate, 10 uM; active = over 0.2 and 3.5 SD of the protein, either way, in both replicates (recomputed)
Compound in one test: Cc1cn(-c2cc(NC(=O)c3ccc(C)c(Nc4nccc(-c5cccnc5)n4)c3)cc(C(F)(F)F)c2)cn1 [nilotinib]
The gist of the method:
(§1)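 Thermal stability, expressed as log-two fold change relative to solvent controls, is given from duplicates. Crude K562 extract in PBS pH 7.4 with 1 mM MgCl2, at 1 mg/mL protein, was treated with 10 μM compound for 30 min and heated in aliquots for 3 min across 48°C-58°C. After pooling, adjustment to 0.5% NP-40 at 4°C and centrifugation at 21,000xg for 90 min, supernatant protein was measured by TMTpro 16plex LC-MS/MS with channel sums equalised.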

Compound in test [1]: Cc1nc(Nc2n[nH]c3c2CN(C(=O)N[C@H](CN(C)C)c2ccccc2)C3(C)C)c2sccc2n1
The gist of the method: as §1

Compound in another test: Cc1nc(Nc2ncc(C(=O)Nc3c(C)cccc3Cl)s2)cc(N2CCN(CCO)CC2)n1 [dasatinib]
The method in brief: as §1

Compound in test [2]: Cc1ncc(-c2ccnc(Nc3ccc(S(C)(=O)=O)cc3)n2)n1C(C)C
The gist of the method:
as §1

Compound in test [3]: Cn1cc(-c2ccc3c(c2)CCN3C(=O)Cc2cccc(C(F)(F)F)c2)c2c(N)ncnc21
The method in brief: as §1

Compound in a further test: Cn1cc(CNCC2CCN(c3ncc(C(=O)NO)cn3)CC2)c2ccccc21 [quisinostat]
The method in brief:
as §1

Compound in a further test: Cn1cncc1[C@@](N)(c1ccc(Cl)cc1)c1ccc2c(c1)c(-c1cccc(Cl)c1)cc(=O)n2C [tipifarnib]
The method in brief:
as §1

Compound in test [4]: NC(=O)Nc1cc(-c2cccc(F)c2)sc1C(=O)N[C@H]1CCCNC1
The gist of the method:
as §1

Compound in test [5]: NC(=O)c1cnc(N[C@@H]2CCCC[C@@H]2N)nc1Nc1cccc(-n2nccn2)c1
The gist of the method:
as §1

Compound in test [6]: NC1(c2ccc(-c3nc4ccn5c(=O)[nH]nc5c4cc3-c3ccccc3)cc2)CCC1
The method in brief:
as §1

Compound in test [7]: NCC(=O)Nc1ccc(-n2nc(C(F)(F)F)cc2-c2ccc3c(ccc4ccccc43)c2)cc1
The method in brief:
as §1

Compound in the next test: O=C(CCCCCCC(=O)Nc1ccccc1)NO [vorinostat]
The gist of the method:
as §1

Compound in another test: O=C(O)c1ccc2c(c1)nc(Nc1cccc(Cl)c1)c1ccncc12 [silmitasertib]
The gist of the method: as §1

Compound in test [8]: O=C1NC(=O)C(c2cnc3ccccn23)=C1c1cn2c3c(cc(F)cc13)CN(C(=O)N1CCCCC1)CC2
The method in brief: as §1

Compound in the next test: c1cn2cc(-c3ccc4cn[nH]c4c3)nc(Nc3ccc(N4CCOCC4)cc3)c2n1 [entospletinib]
The gist of the method: as §1

Targets with a hit are over-represented here; the source holds about 8,800 in all. About 0.5% of all pairs of compound and target were hits. Unmarked numbers belong to inactive results.

UniProt Q8ND76, sequence (Q8ND76 whole entry, looked up): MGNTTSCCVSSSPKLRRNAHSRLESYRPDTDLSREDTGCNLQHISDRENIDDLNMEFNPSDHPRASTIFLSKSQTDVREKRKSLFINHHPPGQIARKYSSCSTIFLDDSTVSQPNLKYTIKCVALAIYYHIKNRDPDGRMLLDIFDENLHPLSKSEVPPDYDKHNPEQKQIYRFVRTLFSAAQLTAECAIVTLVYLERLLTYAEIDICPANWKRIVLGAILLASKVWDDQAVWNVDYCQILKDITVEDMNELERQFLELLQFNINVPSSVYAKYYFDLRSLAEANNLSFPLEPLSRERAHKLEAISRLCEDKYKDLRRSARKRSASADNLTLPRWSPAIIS
UniProt Q9HB09, sequence (Q9HB09 whole entry, looked up): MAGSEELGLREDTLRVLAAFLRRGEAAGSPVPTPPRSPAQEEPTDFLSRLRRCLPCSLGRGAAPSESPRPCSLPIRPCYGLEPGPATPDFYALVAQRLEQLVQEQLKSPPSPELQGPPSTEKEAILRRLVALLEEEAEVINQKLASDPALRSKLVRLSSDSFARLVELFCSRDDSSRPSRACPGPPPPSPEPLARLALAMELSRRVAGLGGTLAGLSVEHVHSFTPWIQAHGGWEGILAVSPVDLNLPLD
UniProt O60826, sequence (O60826 whole entry, looked up): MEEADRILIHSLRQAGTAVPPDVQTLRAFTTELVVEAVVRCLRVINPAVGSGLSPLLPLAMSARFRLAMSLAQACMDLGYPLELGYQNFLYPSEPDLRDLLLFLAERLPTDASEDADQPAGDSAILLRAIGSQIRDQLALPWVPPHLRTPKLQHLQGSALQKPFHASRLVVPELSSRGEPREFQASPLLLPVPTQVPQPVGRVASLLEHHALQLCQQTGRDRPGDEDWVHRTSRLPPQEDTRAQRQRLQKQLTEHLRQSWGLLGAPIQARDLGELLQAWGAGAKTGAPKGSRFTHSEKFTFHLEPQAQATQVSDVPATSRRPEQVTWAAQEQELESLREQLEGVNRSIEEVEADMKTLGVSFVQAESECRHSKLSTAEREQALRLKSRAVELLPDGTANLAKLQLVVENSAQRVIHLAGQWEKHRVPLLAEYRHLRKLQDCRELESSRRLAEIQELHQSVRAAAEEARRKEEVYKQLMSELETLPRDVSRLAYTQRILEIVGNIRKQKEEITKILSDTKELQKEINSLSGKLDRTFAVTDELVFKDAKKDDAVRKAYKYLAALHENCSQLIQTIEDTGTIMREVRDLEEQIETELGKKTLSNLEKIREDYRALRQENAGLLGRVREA
UniProt Q6PJG6, sequence (Q6PJG6 whole entry, looked up): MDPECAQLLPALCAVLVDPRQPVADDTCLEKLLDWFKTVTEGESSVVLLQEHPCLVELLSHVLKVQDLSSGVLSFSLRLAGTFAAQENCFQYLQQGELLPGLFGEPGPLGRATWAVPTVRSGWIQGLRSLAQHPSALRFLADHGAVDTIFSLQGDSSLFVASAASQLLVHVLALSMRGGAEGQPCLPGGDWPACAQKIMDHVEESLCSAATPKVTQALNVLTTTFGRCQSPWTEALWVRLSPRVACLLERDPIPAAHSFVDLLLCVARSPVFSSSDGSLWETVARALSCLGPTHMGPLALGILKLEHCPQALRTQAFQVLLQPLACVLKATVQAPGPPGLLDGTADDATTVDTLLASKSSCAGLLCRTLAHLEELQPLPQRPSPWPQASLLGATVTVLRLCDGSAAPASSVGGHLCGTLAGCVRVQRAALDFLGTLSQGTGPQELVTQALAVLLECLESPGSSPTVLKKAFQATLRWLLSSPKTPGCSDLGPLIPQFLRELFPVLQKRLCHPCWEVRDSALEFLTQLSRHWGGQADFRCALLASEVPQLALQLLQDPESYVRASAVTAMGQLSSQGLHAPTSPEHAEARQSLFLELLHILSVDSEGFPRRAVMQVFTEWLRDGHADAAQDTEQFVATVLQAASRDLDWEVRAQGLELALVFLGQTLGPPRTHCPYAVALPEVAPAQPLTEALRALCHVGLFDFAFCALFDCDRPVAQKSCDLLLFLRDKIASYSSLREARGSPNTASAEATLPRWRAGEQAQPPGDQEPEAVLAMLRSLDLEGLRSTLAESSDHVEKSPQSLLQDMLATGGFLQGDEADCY
UniProt Q13535, sequence (Q13535 whole entry, looked up): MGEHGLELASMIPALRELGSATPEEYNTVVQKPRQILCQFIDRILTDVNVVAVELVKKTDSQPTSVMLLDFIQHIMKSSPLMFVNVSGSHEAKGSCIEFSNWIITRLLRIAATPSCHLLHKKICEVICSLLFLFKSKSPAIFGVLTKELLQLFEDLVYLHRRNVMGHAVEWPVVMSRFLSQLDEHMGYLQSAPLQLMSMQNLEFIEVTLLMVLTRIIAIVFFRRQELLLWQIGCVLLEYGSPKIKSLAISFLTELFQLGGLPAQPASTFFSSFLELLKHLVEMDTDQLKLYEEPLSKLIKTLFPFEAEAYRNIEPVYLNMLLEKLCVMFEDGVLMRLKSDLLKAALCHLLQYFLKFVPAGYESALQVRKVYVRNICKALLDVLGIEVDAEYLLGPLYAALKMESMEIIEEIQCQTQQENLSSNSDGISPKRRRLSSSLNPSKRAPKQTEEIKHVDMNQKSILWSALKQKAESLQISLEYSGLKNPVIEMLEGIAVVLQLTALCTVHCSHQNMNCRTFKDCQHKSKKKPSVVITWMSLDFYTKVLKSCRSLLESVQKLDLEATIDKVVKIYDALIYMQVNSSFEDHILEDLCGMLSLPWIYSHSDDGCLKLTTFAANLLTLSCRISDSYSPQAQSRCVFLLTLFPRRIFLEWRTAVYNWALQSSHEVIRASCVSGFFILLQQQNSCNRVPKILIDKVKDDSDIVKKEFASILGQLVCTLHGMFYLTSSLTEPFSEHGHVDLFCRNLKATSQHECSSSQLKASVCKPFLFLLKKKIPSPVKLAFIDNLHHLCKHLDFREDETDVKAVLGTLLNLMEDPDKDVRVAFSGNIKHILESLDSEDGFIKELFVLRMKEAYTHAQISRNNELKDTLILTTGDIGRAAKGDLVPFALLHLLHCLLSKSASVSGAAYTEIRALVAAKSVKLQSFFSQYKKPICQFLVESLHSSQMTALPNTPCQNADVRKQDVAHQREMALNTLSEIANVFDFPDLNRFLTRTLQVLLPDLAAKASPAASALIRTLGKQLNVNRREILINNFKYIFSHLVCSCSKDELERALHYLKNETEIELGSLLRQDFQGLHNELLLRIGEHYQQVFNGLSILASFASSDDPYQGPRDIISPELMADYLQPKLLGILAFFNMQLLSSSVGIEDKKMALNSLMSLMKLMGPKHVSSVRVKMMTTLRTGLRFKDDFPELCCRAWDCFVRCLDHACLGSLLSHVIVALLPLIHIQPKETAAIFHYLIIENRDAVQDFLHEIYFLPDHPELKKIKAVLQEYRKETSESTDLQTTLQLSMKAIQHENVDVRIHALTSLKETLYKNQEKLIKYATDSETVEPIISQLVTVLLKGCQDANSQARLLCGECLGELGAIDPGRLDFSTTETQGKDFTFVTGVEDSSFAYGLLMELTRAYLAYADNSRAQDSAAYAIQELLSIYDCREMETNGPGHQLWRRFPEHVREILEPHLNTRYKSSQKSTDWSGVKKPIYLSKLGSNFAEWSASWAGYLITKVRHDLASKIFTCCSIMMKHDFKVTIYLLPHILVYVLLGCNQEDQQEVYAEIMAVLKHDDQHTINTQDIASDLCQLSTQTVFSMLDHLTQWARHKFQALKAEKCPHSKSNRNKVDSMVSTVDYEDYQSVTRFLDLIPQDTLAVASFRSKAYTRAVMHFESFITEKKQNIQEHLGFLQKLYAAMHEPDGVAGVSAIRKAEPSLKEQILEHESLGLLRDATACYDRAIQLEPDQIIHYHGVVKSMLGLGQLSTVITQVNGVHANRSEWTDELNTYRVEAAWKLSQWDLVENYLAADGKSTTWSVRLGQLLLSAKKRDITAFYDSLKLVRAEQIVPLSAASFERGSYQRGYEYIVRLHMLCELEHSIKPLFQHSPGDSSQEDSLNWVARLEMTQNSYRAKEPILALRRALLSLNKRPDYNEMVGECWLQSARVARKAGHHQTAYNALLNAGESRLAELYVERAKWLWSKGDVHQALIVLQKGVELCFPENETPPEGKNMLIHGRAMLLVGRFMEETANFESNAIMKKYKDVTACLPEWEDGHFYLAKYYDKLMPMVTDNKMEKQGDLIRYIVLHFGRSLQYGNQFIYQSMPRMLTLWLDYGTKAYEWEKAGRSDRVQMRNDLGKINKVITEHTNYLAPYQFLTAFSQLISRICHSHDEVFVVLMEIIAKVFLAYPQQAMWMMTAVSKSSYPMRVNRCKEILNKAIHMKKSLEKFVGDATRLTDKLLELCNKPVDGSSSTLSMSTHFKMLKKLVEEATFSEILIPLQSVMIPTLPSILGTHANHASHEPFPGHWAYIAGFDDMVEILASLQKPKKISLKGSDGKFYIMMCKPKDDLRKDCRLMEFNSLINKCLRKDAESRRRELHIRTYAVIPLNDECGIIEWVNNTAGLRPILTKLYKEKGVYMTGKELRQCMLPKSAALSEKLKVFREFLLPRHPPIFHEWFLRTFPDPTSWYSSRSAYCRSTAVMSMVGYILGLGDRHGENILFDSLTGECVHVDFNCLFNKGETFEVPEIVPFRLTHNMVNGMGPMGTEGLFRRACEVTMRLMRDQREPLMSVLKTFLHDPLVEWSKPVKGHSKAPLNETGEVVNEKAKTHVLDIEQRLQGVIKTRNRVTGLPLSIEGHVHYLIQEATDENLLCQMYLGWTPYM
UniProt P04632, sequence (P04632 whole entry, looked up): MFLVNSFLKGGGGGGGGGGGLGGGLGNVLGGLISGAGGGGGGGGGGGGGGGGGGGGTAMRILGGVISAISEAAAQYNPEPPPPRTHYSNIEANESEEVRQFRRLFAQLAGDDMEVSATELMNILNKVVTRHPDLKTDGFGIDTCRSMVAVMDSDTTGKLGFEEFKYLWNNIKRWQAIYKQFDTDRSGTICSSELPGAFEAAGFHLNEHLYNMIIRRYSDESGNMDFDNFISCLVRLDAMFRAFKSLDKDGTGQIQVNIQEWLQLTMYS

As to CCDC22 (UniProt O60826), the log2 fold change with nilotinib was 0.007; in [1] it was -0.018; with dasatinib, -0.055; in test [2], -0.005; in test [3], -0.006; with quisinostat, -0.006. For the same target, the log2 fold change was 0.012 with tipifarnib; 0.041 in [4]; 0.025 in test [5]; -0.017 in [6]; 0.056 in test [7]; -0.222 (active) with vorinostat. Moreover, the log2 fold change with silmitasertib was 0.022; in test [8] it was 0.014; with entospletinib, -0.021.
With CD63 (UniProt P08962), the log2 fold change was -0.053 with nilotinib; 0.098 in test [1]; -0.034 with dasatinib; -0.032 in test [2]; 0.005 in test [3]; -0.08 with quisinostat. The log2 fold change with tipifarnib is 0.126; in [4] it was -0.006; in test [5], -0.043; in test [6] it was -0.009; in test [7] it was -0.1; with vorinostat it was 0.123. For the same target, the values for the log2 fold change (in the test with silmitasertib; in [8]; in the test with entospletinib) were -0.039, -0.173 and 0.077, respectively.
BCL2L12 (UniProt Q9HB09): the log2 fold change is -0.12 with nilotinib; -0.007 in test [1]; -0.129 in the test with dasatinib; -0.004 in test [2]; 0.046 in [3]; 0.022 in the test with quisinostat. Moreover, the log2 fold change with tipifarnib was 0.075; in test [4] it was -0.041; in test [5], 0.121; in test [6], 0.013; in test [7] it was 0.031; with vorinostat it was -0.033. The log2 fold change with silmitasertib was 0.1; in [8], -0.085; with entospletinib it was -0.129.
For CCNY (UniProt Q8ND76), the log2 fold change with nilotinib was 0.017; in [1], 0.016; in the test with dasatinib, -0.021; in test [2], 0.05; in [3], 0.065; in the test with quisinostat, -0.216. The log2 fold change was 0.057 with tipifarnib; 0.077 in test [4]; -0.022 in [5]; 0.025 in test [6]; 0.076 in test [7]; -0.822 (active) in the test with vorinostat. Besides, the log2 fold change is -0.018 with silmitasertib, -0.002 in [8] and -0.074 in the test with entospletinib.
With CCNK isoform 4 (UniProt O75909), the log2 fold change is 0.011 in the test with nilotinib; -0.03 in test [1]; -0.051 in the test with dasatinib; -0.009 in test [2]; 0.003 in test [3]; 0.009 with quisinostat. Moreover, the log2 fold change in the test with tipifarnib was -0.004; in test [4], -0.006; in test [5], -0.005; in test [6], -0.011; in [7], 0.032; with vorinostat, 0.093. The log2 fold change with silmitasertib was -0.007; in [8], -0.051; with entospletinib, -0.002.
For the target CAPNS1 (UniProt P04632), the log2 fold change with nilotinib is -0.007; in test [1], 0.027; with dasatinib, 0.035; in [2], -0.002; in [3], -0.014; with quisinostat, 0.078. Further, the log2 fold change in the test with tipifarnib was 0.017; in [4] it was -0.077; in [5] it was -0.05; in test [6], 0.01; in [7], -0.08; with vorinostat it was 0.07. Besides, the results for the log2 fold change (in the test with silmitasertib; in test [8]; with entospletinib) were -0.007, -0.039 and 0.033, respectively.
CDC45 isoform 3 (UniProt O75419): the log2 fold change with nilotinib is -0.022; in [1], 0.013; with dasatinib, -0.044; in test [2], -0.003; in test [3], 0.038; with quisinostat, 0.015. For the same target, the log2 fold change is -0.022 with tipifarnib; 0.047 in test [4]; 0.003 in [5]; -0.058 in [6]; -0.021 in test [7]; -0.487 (active) with vorinostat. The log2 fold change is 0.012 with silmitasertib, 0.015 in [8] and 0.03 with entospletinib.
As to ATR (UniProt Q13535), the log2 fold change is -0.075 in the test with nilotinib; 0.002 in [1]; 0.001 in the test with dasatinib; 0.013 in [2]; 0.001 in test [3]; -0.219 with quisinostat. For the same target, the log2 fold change with tipifarnib was -0.032; in test [4], 0.047; in test [5], 0.014; in test [6], -0.085; in [7], 0.044; with vorinostat it was -0.131. Also, the log2 fold change with silmitasertib was 0.509 (active); in test [8], -0.01; with entospletinib, 0.046.
For the target BRAT1 (UniProt Q6PJG6), the log2 fold change was 0.031 with nilotinib; -0.016 in test [1]; -0.046 in the test with dasatinib; 0.01 in test [2]; 0.046 in test [3]; -0.07 with quisinostat. Moreover, the log2 fold change with tipifarnib is 0; in test [4] it was 0.008; in [5] it was 0.047; in [6], -0.017; in test [7] it was 0.015; with vorinostat, -0.32 (active). For the same target, the log2 fold change is -0.002 with silmitasertib, -0.013 in test [8] and 0.004 with entospletinib.
